Only some compounds are listed: those with a hit (about 4.6% of all), similar ones and a draw of the others.
TRHR enhancer: qHTS for Small Molecule Agonists and Allosteric Enhancers of Human TRH Receptor: Primary Screen for Enhancers; TRHR cells, fluo-8 calcium fluorescence, EC20 TRH enhancement; Thyrotropin-releasing hormone receptor (Homo sapiens), P34981; 360,000 compounds, 0.66% hits; enhancement, % at 2 µM; AID 493056, 2011; in the data active = enhancement above about 30%; also: 0% is about no effect
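Enhancer read-out: after compound pinning and an initial kinetic agonist-mode read, an EC20 of TRH (10 nM final) was injected and fluo-8 calcium signal (Ex 480/Em 530) followed at 1 s/cycle for 100 cycles in TRHR-expressing cells.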
D1 antag: Antagonist of Human D 1 Dopamine Receptor: qHTS. HEK293 TREx D1 cells, calcium flux, dopamine EC80; active compounds read low. activity change, negative = inhibition, % at 10 µM. 360,000 compounds, 3.2% hits. AID 504652, 2011; in the data active = activity change below about -30%; also: % is scaled to controls: 0 for no effect and ±100 for the full control effect
Target sequence (P21728 whole entry, looked up): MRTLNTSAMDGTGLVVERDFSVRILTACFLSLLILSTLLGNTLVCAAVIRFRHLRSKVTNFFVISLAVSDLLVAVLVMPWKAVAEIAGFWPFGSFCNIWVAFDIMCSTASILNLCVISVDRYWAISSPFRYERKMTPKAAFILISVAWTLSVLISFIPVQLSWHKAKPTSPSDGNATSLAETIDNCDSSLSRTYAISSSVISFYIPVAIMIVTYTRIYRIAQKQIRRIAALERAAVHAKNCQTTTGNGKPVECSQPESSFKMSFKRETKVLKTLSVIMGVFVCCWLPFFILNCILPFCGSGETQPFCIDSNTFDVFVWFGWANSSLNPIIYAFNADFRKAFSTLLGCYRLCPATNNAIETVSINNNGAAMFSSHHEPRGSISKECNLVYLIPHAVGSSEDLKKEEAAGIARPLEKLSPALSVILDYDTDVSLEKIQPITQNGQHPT
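Tetracycline-induced HEK293 Trex D1 cells, force-coupled to calcium, dye-loaded; compounds added and read 180 s, then EC80 dopamine added and calcium flux tracked kinetically another 180 s.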
D1 agonist: Allosteric Agonists of the Human D1 Dopamine Receptor: qHTS. HEK293 T-REx D1 cells, calcium flux, agonist mode. 360,000 compounds, 1% hits. D(1A) dopamine receptor (Homo sapiens), P21728. activation, % at 2 µM; also: 0% is about no effect
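Tetracycline-induced HEK293 TREx D1 cells, force-coupled to calcium signalling, were dye-loaded with a no-wash calcium kit. Compound was pin-added after a 10 s baseline. Fluorescence was read kinetically at 1 cycle/s for 180 s, with calcium rises flagged as agonism.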
D1 PAM: Potentiators of Human D1 Dopamine Receptor: qHTS; potentiation, % at 10 µM; 360,000 compounds, 0.036% hits; D(1A) dopamine receptor (Homo sapiens), P21728; HEK293 TREx D1 cells, calcium flux, dopamine EC20 potentiation; AID 504651, 2011; in the data active = potentiation above about 30%; also: 0% is about no effect
TRHR ag: qHTS for Small Molecule Agonists and Allosteric Enhancers of Human TRH Receptor: Primary Screen for Agonists. activation, % at 2 µM. TRHR cells, calcium flux fluo-8, FDSS agonist mode. Thyrotropin-releasing hormone receptor (Homo sapiens), P34981. 360,000 compounds, 0.18% hits; also: 0% is about no effect
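TRHR-expressing cells loaded with fluo-8 calcium dye; 23 nL library compound pin-transferred, kinetic FDSS fluorescence (Ex 480/Em 530) recorded about 180 s for agonist-induced calcium release, before a 10 nM TRH EC20 addition for potentiator mode.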
* = called active by the depositor; ! = not confirmed by another sample. Rule as the data show it, unless noted: active = activation above about 30%; inactive = the rest.

`C=COCCNC(=S)N1CCOCCOCCN(C(=S)NCCOC=C)CCOCCOCC1` gave TRHR enhancer 13, D1 antag -5, D1 agonist 3, D1 PAM 4 and TRHR ag 0.
`CCN1C(=S)SC(=O)C1=C1C=C(C)N(CCO)C(C)=C1` gave TRHR enhancer -1, D1 antag 0, D1 agonist 34*, D1 PAM -2 and TRHR ag 17.
CC(=O)Nc1ccc(S(=O)(=O)Oc2ccc(C(=S)N3CCCCC3)cc2)cc1 was read as TRHR enhancer -14, D1 antag -33*, D1 agonist 26, D1 PAM -9 and TRHR ag 0.
CC1C(=O)N2CCCc3cc(S(=O)(=O)N4CCC(C(N)=O)CC4)cc1c32 (stereo unspecified) was read as TRHR enhancer 2, D1 antag 23, D1 agonist 5, D1 PAM -5 and TRHR ag 0.
`CCC(C)NC(=O)c1ccc(CS(=O)(=O)c2ccc(OC)cc2)o1` (stereo unspecified) gave TRHR enhancer -6, D1 antag -38*, D1 agonist -1, D1 PAM 8 and TRHR ag 0.
Screening CC(=O)Nc1ccc(S(=O)(=O)N2CCC(c3nnc(-c4ccc(C)cc4)o3)CC2)cc1 returned TRHR enhancer 1, D1 antag -33*, D1 agonist 2, D1 PAM -13 and TRHR ag 0.
Screening COc1ccccc1/C=C/CN1CCCC(CO)(Cc2cccc(Cl)c2)C1 (stereo unspecified) returned TRHR enhancer 3, D1 antag 5, D1 agonist 4, D1 PAM 2 and TRHR ag 1.
For O=C(O)c1ccc(NS(=O)(=O)c2ccc(Cl)c(Cl)c2)cc1O the results were TRHR enhancer -5, D1 antag -31*, D1 agonist 2, D1 PAM -6 and TRHR ag 0.
For CC(C)c1cccc(C(C)C)c1NS(=O)(=O)c1cccs1 the results were TRHR enhancer 0, D1 antag -31*, D1 agonist 5, D1 PAM 1 and TRHR ag -2.
CCc1ccccc1NC(=O)c1nn(-c2ccc(C)cc2)c(=O)c2c1c1ccccc1n2C was read as TRHR enhancer 25, D1 antag -33*, D1 agonist 2, D1 PAM -3 and TRHR ag -1.
N#Cc1cccc(NC(=O)COC(=O)Cn2nc(-c3ccccc3)oc2=O)c1 was read as TRHR enhancer -8, D1 antag -85*, D1 agonist 18 and TRHR ag 0.
For CC1CC(C)(C)CC2(C1)NC(=O)N(CC(=O)Nc1c(F)cccc1F)C2=O (stereo unspecified) the results were TRHR enhancer 14, D1 antag -3, D1 agonist 10 and TRHR ag 0.
O=C(CSc1nc2c([nH]c3ccccc32)c(=O)n1-c1ccc(F)cc1)Nc1ccc2c(c1)OCCO2 was read as TRHR enhancer -3, D1 antag -4, D1 agonist 2, D1 PAM -4 and TRHR ag 0.
`CCP(=O)(c1cccc([N+](=O)[O-])c1)c1cccc([N+](=O)[O-])c1` gave TRHR enhancer 3, D1 antag -8, D1 agonist 3, D1 PAM -3 and TRHR ag 0.
Screening COc1ccc(Cl)cc1C(=O)NCc1ccc2c(c1)OCO2 returned TRHR enhancer -8, D1 antag 11, D1 agonist 6, D1 PAM 4 and TRHR ag 0.
Screening CCCc1c(C)nc(N2CCN(c3ccc(F)cc3)CC2)[nH]c1=O returned TRHR enhancer -4, D1 antag -30*, D1 agonist 13, D1 PAM -1 and TRHR ag 0.
For COc1ccccc1/C=C\C(=O)NCC(=O)N/N=C(/C)c1cccc([N+](=O)[O-])c1 the results were TRHR enhancer -1, D1 antag -65*, D1 agonist -1, D1 PAM -2 and TRHR ag 0.
COc1ccc(OC)c(/C=C/C(=O)OCC(=O)Nc2ccc(Cl)c(S(=O)(=O)N(C)C)c2)c1 was read as TRHR enhancer 0, D1 antag -35*, D1 agonist 7, D1 PAM 3 and TRHR ag 0.
O=C(O)c1cc(N/N=C/c2ccncc2)ccc1Cl was read as TRHR enhancer 1, D1 antag 0, D1 agonist 1, D1 PAM -2 and TRHR ag 1.
`Cc1csc(CNc2ncnc3ccc(-c4ccco4)cc23)c1` gave TRHR enhancer -8, D1 antag -39*, D1 agonist -1, D1 PAM -9 and TRHR ag 0.
Screening O=P(c1ccccc1)(c1ccccc1)c1nc(-c2ccccc2)oc1N1CCOCC1 returned TRHR enhancer 2, D1 antag 10, D1 agonist 0, D1 PAM -11 and TRHR ag 0.
`CNc1nc(Nc2ccc(C(C)=O)cc2)nc(OC(C(F)(F)F)C(F)(F)F)n1` gave TRHR enhancer 3, D1 antag -31*, D1 agonist 11, D1 PAM -7 and TRHR ag 1.
Screening Cc1ccc(S(=O)(=O)NC(=O)Nc2cccc([N+](=O)[O-])c2)cc1 returned TRHR enhancer -2, D1 antag -3, D1 agonist 4, D1 PAM -4 and TRHR ag 0.
O=C(NCc1cc([N+](=O)[O-])ccc1O)c1cccnc1Sc1ccc(Cl)cc1 was read as TRHR enhancer 8, D1 antag 14, D1 agonist 1, D1 PAM 0 and TRHR ag 1.
Screening Cc1ccc2c(C(=O)CN3CCC4(CC3)OCCO4)c(C)[nH]c2c1 returned TRHR enhancer -1, D1 antag -13, D1 agonist 5, D1 PAM -3 and TRHR ag 0.
For CCOC(=O)c1ccccc1NC(=O)Cn1c2ncccc2c(=O)n1-c1ccccc1 the results were TRHR enhancer 4, D1 antag 10, D1 agonist 4, D1 PAM -4 and TRHR ag 0.
CC1C/C(=C/c2cccn2C)C(=O)/C(=C/c2cccn2C)C1 (stereo unspecified) was read as TRHR enhancer 35*, D1 antag -29, D1 agonist 198*, D1 PAM 7 and TRHR ag 82*.
`CCC1COCCS(=O)(=O)N1Cc1cccc(C(F)(F)F)c1` (stereo unspecified) gave TRHR enhancer 12, D1 antag -7, D1 agonist -1, D1 PAM -5 and TRHR ag -2.

From PubChem
